Assay results published in PubChem BioAssay (NCATS).
Inconclusive results are not listed. Where a structure was tested more than once in an assay, its records may differ in their call. Active and inactive are the calls of the source. Calls follow the shape of the dose curve; as a rule, active = well fitted inhibition curve with a large enough effect; inconclusive = small, poorly fitted or top-dose-only effect; inactive = flat fitted curve, though single readings scatter.
% is scaled to controls: 0 for no effect and ±100 for the full control effect; potency is read from the fitted curve at half-maximal effect.

These compounds were tested on MCC-26 (assay: qHTS assay to identify novel small-molecules to repurpose for Merkel cell carcinoma treatment (AID 1296009; also: nearly all actives have a fitted effect of over 60% in size)). Conditions: MCC and control cell lines, CellTiter-Glo viability, 72 h; series mostly up to 46 µM; activity change, negative = cytotoxicity: at the top concentration.
Description: MCC is a rare and aggressive neuroendocrine skin cancer with limited treatment options. Approximately 80% of MCCs have the Merkel cell polyomavirus (MCPyV) DNA integrated into the host genome (virus-positive: VP-MCC) and viral oncogenes drive oncogenesis. The remaining MCCs are virus-negative (VN-MCC) and are caused by UV mutagenesis. To identify novel treatments for VP-MCC and/or VN-MCC we screened three VP-MCC cell lines (WAGA, MKL-1, MKL-2), three VN-MCC cell lines (MCC-13, MCC-26, UISO), and four immortalized, non-transformed control cell lines (HaCaT, HEK293T, CRL7250, NIH-3T3) against ~2,400 compounds in the NCGC Pharmaceutical Collection (NPC) and ~1,900 compounds in the Mechanism Interrogation PlatE (MiPE). Using cell viability as a readout (CellTiter-Glo assay) we found both overlapping and distinct drugs that can be repurposed for the treatment of VP-MCC and VN-MCC.
A high-throughput screen was conducted in 1536-well white flat bottom plates (Corning) on a Kalypsys robotic system. Cell lines WAGA, MKL-1, MKL-2, MCC-13, MCC-26, UISO, HaCaT, HEK293T, CRL7250, and NIH-3T3 were screened against 2 small molecule annotated drug libraries NPC and MIPE in dose response (8 and 11 pt. respectively) measuring cell viability after 72 hours of incubation. […] A 1,536 pintool (Kalypsys) was used to transfer 23 nL of compound in DMSO to the 1,536-well assay plates. After 72 hr incubation at 37 degree celsius, 2.5 uL of CellTiter-Glo (Promega) was dispensed into each well using a BiorapTR. Plates were incubated at room temperature for 10 min, transferred to a ViewLux (PerkinElmer) and the luminescence was recorded using an exposure time of 2 seconds. Relative luminescence units (RLUs) were normalized to in-plate controls (no cells as a positive (cytotoxicity) control, DMSO as negative control) and the normalized data was processed using NCATS in-house software.
For `C=C1C[C@@H]2[C@H](CC[C@]3(C)C(=O)CC[C@@H]23)[C@@]2(C)C=CC(=O)C=C12`, the “activity change, negative = cytotoxicity” value was -12.5% (inactive). In the case of `c1ccc2c(c1)Nc1ccccc1S2`, the Potency was “inactive”. In the case of `NCCc1cc(O)c(O)cc1O`, the “activity change, negative = cytotoxicity” value was -4.32% (inactive). With `Cc1ccc2c(c1)C1CN(C)CCC1N2` (stereo not given) the “activity change, negative = cytotoxicity” value was -9.27% [at 16.1 µM] (inactive). For `Clc1ccc(COC(Cn2ccnc2)c2ccc(Cl)cc2Cl)cc1` (stereo not given), the Potency was 21.1 µM (active) and inactive. For `CCCN1CCC[C@@H]2Cc3[nH]ncc3C[C@H]21`, the “activity change, negative = cytotoxicity” value was -2.66% (inactive). `Oc1cccc2cccnc12` was tested, and the Potency was 21.7 µM (active) and inactive. For `COc1ccc(Cc2nccc3cc(OC)c(OC)cc23)cc1OC`, the Potency was “inactive”. `NCC(CC(=O)O)c1ccc(Cl)cc1` (stereo not given) was tested, and the activity change, negative = cytotoxicity was -16.1% [at 0.597 µM] (inactive). For `CCCC1CCCCN1` (stereo not given), the “activity change, negative = cytotoxicity” value was 4.35% (inactive). With `O=C(O)c1ccc2[nH]cc(CCCCN3CC=C(c4ccccc4)CC3)c2c1` the “activity change, negative = cytotoxicity” value was -7.65% (inactive). With `CCN(CC)CCN1C(=O)CN=C(c2ccccc2F)c2cc(Cl)ccc21` the “activity change, negative = cytotoxicity” value was 0.569% (inactive). `NCC(O)c1ccc(O)cc1` (stereo not given) was tested, and the “activity change, negative = cytotoxicity” value was 5.2% (inactive). With `Fc1ccc(C(OCCN2CCN(CCCc3ccccc3)CC2)c2ccc(F)cc2)cc1` the “activity change, negative = cytotoxicity” value was -26.5% (inactive). For `CCN(C(C)=O)c1cccc(-c2ccnc3c(C#N)cnn23)c1`, the “activity change, negative = cytotoxicity” value was -2.52% (inactive). In the case of `O=C(NC(O)C(Cl)(Cl)Cl)NC(O)C(Cl)(Cl)Cl` (stereo not given), the “activity change, negative = cytotoxicity” value was 9.74% (inactive). `Cc1ccc(-c2nc3ccc(C)cn3c2CC(=O)N(C)C)cc1` was tested, and the “activity change, negative = cytotoxicity” value was -5.34% (inactive). `NCC1(CC(=O)O)CCCCC1` was tested, and the Potency was “inactive”. In the case of `CCC(C(N)=O)N1CCCC1=O` (stereo not given), the “activity change, negative = cytotoxicity” value was -0.836% (inactive). For `COc1ccccc1N1CCNCC1`, the “activity change, negative = cytotoxicity” value was 0.7% (inactive). `CC1NCCOC1c1ccccc1` (stereo not given) was tested, and the “activity change, negative = cytotoxicity” value was 6.8% (inactive). With `C[C@]12CCC(=O)C(O)=C1CC[C@@H]1[C@@H]2CC[C@]2(C)C(=O)CC[C@@H]12` the “activity change, negative = cytotoxicity” value was 4.47% (inactive). With `CC(C)(C)CC(C)(C)c1ccc(O)cc1` the Potency was “inactive”. In the case of `CN(C)[C@@H]1C(=O)C(C(N)=O)=C(O)[C@@]2(O)C(=O)C3=C(O)c4c(O)cccc4[C@@](C)(O)[C@H]3C[C@@H]12`, the Potency was “inactive”. `CC1OC(C)OC(C)O1` (stereo not given) was tested, and the “activity change, negative = cytotoxicity” value was 8.22% (inactive). For `C[C@@H]1O[C@@H](O[C@H]2C[C@@H](O)[C@]3(CO)[C@H]4[C@H](O)C[C@]5(C)[C@@H](C6=CC(=O)OC6)CC[C@]5(O)[C@@H]4CC[C@]3(O)C2)[C@H](O)[C@H](O)[C@H]1O`, the Potency was 235 nM (active). In the case of `C#CCN(C)[C@H](C)Cc1ccccc1`, the Potency was “inactive”. With `Nc1ccncc1` the “activity change, negative = cytotoxicity” value was 6.59% (inactive). For `CC(C)CC(N(C)C)C1(c2ccc(Cl)cc2)CCC1` (stereo not given), the “activity change, negative = cytotoxicity” value was 11.9% (inactive). `CC[N+]1(C)CCCC(OC(=O)C(O)(c2ccccc2)c2ccccc2)C1` (stereo not given) was tested, and the “activity change, negative = cytotoxicity” value was -1.94% (inactive). With `CCC1(C2=NCCN2)Cc2ccccc2O1` (stereo not given) the “activity change, negative = cytotoxicity” value was 6.92% (inactive). In the case of `C=CCN1CC[C@]23c4c5ccc(O)c4O[C@H]2C(=O)CC[C@@]3(O)[C@H]1C5`, the “activity change, negative = cytotoxicity” value was 13.4% (inactive). `CN(C)CCc1ccc(O)cc1` was tested, and the Potency was “inactive”. `NN=C(N)N` was tested, and the “activity change, negative = cytotoxicity” value was 6.66% (inactive). In the case of `Oc1cc(Cl)ccc1Oc1ccc(Cl)cc1Cl`, the “activity change, negative = cytotoxicity” value was -5.97% (inactive). In the case of `CCN(CC)C(=O)N[C@@H]1C=C2c3cccc4[nH]cc(c34)C[C@@H]2N(C)C1`, the “activity change, negative = cytotoxicity” value was 6.99% (inactive). `COc1ccc(C(=O)c2c(C)n(CCN3CCOCC3)c3ccccc23)cc1` was tested, and the Potency was “inactive”. `N[C@@H]1C[C@H]1c1ccccc1` was tested, and the “activity change, negative = cytotoxicity” value was -4.98% (inactive). `C[C@@H]1[C@@H](C(=O)C[C@H]2O[C@@H]3O[C@]4(C)CC[C@@H]5[C@H](C)CC[C@@H]([C@H]2C)[C@@]35OO4)O[C@@H]2O[C@]3(C)CC[C@H]4[C@H](C)CC[C@@H]1[C@@]24OO3` was tested, and the “activity change, negative = cytotoxicity” value was -7.37% (inactive). With `FC(F)(F)c1cccc(C2=CCN(CCc3ccc4ccccc4c3)CC2)c1` the “activity change, negative = cytotoxicity” value was -3.78% (inactive).
